Laboratory results taken from the supplement of paper PMC12632987.
Over roughly 1,800 sequences, “median log2 fold change of GCK-ALFA target abundance (FLAG IP / Myc IP barcode read proportion)” has its median near 0.14; the lowest 2% begin near -0.84. The full list was thinned out, with the lowest values kept by preference.

T1: TRAF2, Q12933
T1 chain: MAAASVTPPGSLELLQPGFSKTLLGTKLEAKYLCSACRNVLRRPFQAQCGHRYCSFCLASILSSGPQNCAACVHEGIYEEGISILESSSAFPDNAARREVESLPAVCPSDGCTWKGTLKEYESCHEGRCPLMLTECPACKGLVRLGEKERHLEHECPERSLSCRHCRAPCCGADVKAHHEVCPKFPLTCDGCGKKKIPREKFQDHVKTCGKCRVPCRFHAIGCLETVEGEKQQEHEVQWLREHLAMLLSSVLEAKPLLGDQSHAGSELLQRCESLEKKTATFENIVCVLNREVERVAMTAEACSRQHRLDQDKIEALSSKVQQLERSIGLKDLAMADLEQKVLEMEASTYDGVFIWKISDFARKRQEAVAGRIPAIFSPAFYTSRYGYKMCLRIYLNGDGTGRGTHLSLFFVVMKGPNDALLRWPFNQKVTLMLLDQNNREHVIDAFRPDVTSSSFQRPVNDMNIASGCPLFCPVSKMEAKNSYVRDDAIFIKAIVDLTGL

B1: traf2_out_13_95_1086 (protein)
chain: SKEVNEKIMEIADEMMEQILATLDALAKQVAGDPELAAAVAEARRLAETRGVNEAIHKLRELAKANPEHAELLNAAIAEIEAIKKEASKKISELLKEEEE
B2: traf2_out_6_3_2525 (protein)
chain: SSESLRKDARKVLENMGITTAEQLLTLVTAEVNAVKKVASRPDFDRADVAGLRSVLALTRAMVEVAYEELPSVTEADKAEALALIADAEALVEAKAKELE
B3: traf2_out_3_89_2280 (protein)
chain: SMEEEEKIKEARENIETWIRGLRKSTRRVAEEMRKEGASLETIKGLIDSSATALLEAFKISLKDKGFDEETIEELVEEAKEELEKIREELKEEAEKAYEE
B4: traf2_out_13_95_1091 (protein)
chain: SKEVAEKINKIADEMLDKSLALLEKLLKIAEEKGKAVEEIKEAIDLAEYRSINEAIHKLEELAKKYPEFKEELEATIKEIRAIKREAGRKVAEILKEEKE
B5: traf2_out_13_95_1104 (protein)
chain: SAETAEKIMKIADEMLDKVEKILEELLKIAKEKGKLEEEIKEALHLARYQSINEAIHKLKELAKKYPEFKEELEAAIKEIEALKKEAGRKVAEILKEEKK
B6: traf2_out_13_95_1106 (protein)
chain: SAETAEKIMEIADEMLDKVEELLEKLLEIAKKKGKLEEEIQEALHLARYRSINEAIHLLKELAKKYPEFKEELEETIEKIEELIREAGRKVAEILKEEKE
B7: traf2_out_20_38_2033 (protein)
chain: SEEEEEKRRLEEAIEVANEAYDKYSARVAAWKAAGKTVEEIAEEAKEEVRRLLTEAGLEEEAEILIEDIDRALSSPEAERLIVRILARAEALVYQKKVNE
B8: traf2_out_11_104_646 (protein)
chain: LTREQAREFNDFAMEANDKAKELLQEVADFLESRGHEEEAAKVRAELAHPGSGVSTFKNLLEELLPKLDEESRAVAEKAIKELEELQKKVSDKLNELEKK

Biological target: T1, TRAF2, Q12933
Assay: median log2 fold change of GCK-ALFA target abundance (FLAG IP / Myc IP barcode read proportion) (log2 ratio); each designed protein is fused to an ALFA-tag nanobody in HEK293 cells to bring the named protein to FLAG-tagged glucokinase (GCK); Myc marks an untargeted standard; higher = target protein stabilised (more abundant)
Details: target protein: 3xFLAG-MCP-GCK-ALFA reporter; HEK293 landing pad (RPLP)
Procedure: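 LABEL-seq trans screen in HEK293 landing-pad cells. Each de novo designed 100-aa effector handle, binding the indicated effector (E3 ligase, DUB or autophagy protein), is fused to a constant NbALFA target handle and induced with 2 ug/mL doxycycline. A FLAG-MCP-GCK-ALFA target and a Myc-MCP standard reporter were transfected, and after 48 h circRNA barcodes were recovered by anti-FLAG and anti-Myc IP and sequenced. The value is the median across barcodes (at least 3 per design) of log2(FLAG/Myc read-proportion ratio), with the two transfection replicates pooled. Negative values mean degradation and positive values mean stabilisation of the target.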

Binder	median log2 fold change
B1	-0.0311
B2	-0.025
B3	0.0329
B4	-0.417
B5	-0.841
B6	-0.553
B7	-0.971
B8	0.185
